Screen size: about 52,000 compounds; about 4,300 (8.3%) were called active. Cut-off read from the data, not from the text of the source: active = survival mostly below about 52% (no sharp cut-off); inactive = mostly above about 56%. The sample as a whole holds a higher share of actives than the screen did.
System: DeltatarO mutant
Assay: growth inhibition of S. aureus wild type versus tarO mutant, primary screen, teichoic acid synthesis inhibitors, RN4220, OD600 (AID 463173)
Conditions: OD600, 18 h, active compounds read low, screened at 18.75 µg/mL (by protocol)

| Compound | survival |
| --- | --- |
| CC(C)NC(=O)Cc1ccc(Br)cc1 | 80% (inactive) |
| COc1ccc(S(=O)(=O)N2CCC(c3nc4ccccc4s3)CC2)cc1OC | 86% (inactive) |
| CCCCCc1ccc(-c2ccc(Br)cc2)nc1 | -4% (active) |
| COc1ccc(OC)c(CNS(=O)(=O)c2ccc3[nH]c4c(c3c2)CCCCC4)c1 | 79% (inactive) |
| Cc1cccc(-c2cc3nc(C)cc(NCCCn4ccnc4)n3n2)c1 | 88% (inactive) |
| O=C(Nc1ccc(NC(=O)c2cc3ccccc3o2)cc1)c1ccccc1 | 86% (inactive) |
| CC1CCc2c(sc3nnn(Cc4cccc(C(=O)OC(C)C)c4)c(=O)c23)C1 (stereo not drawn) | 78% (inactive) |
| CCN(C(=O)Cn1cnc2c1c(=O)n(C)c(=O)n2C)c1ccccc1C | 87% (inactive) |
| Cc1ccc2nc(N3CCN(c4cccc(Cl)c4)CC3)c3nnnn3c2c1 | 88% (inactive) |
| COc1cccc(-c2ccc3c(N)c(C(=O)c4ccc(F)cc4)sc3n2)c1 | 17% (active) |
| CCc1nc2ccc(C(=O)NCCc3ccc(OC)c(OC)c3)cc2nc1CC | 88% (inactive) |
| CCN(CC)c1ccc(NC(=O)Cn2cc3c(n2)CCCC3)c(C)c1 | 121% (inactive) |
| COc1ccc(NC(=O)c2cc(C3CC3)nc3c2c(C)nn3-c2ccccc2)cc1 | 53% (inactive) |
| Cc1cc(N2CCN(c3cccc(C)c3C)CC2)n2cnnc2n1 | 99% (inactive) |
| CCOc1ccc(CC(=O)Nc2ccc3nc(N4CCCCC4)cc(C)c3c2)cc1OCC | 92% (inactive) |
| CCOC(=O)c1cccc(NC(=O)Cn2cnc3nc4c(cc3c2=O)CCCC4)c1 | 94% (inactive) |
| N/C(=N/OC(=O)c1ccccc1)c1ccccn1 | 87% (inactive) |
| COCCNC(=O)CSc1nc(-c2ccc(F)cc2)[nH]c1-c1ccc(Cl)cc1 | 71% (inactive) |
| CC(=O)Nc1ccc(NC(=O)c2cc(-c3ccc4c(c3)OCCO4)on2)cc1 | 118% (inactive) |
| Cc1ccccc1NS(=O)(=O)c1ccc2[nH]cc(C(=O)NC3CCCCC3)c(=O)c2c1 | 85% (inactive) |
| CN(Cc1ccccc1)S(=O)(=O)c1nnc(NC(=O)c2ccccc2)s1 | 26% (active) |
| COc1ccccc1NC(=O)CSc1ccc(-c2sc(C)nc2C)nn1 | 92% (inactive) |
| CCOC(=O)c1cnc2c(C(F)(F)F)cccc2c1Cl | 82% (inactive) |
| CCOC(=O)c1c(C)oc2nc(C)nc(NCC3CCN(Cc4ccc(C)cc4)CC3)c12 | 91% (inactive) |
| COc1ccc(OC)c(NC(=O)c2cn3c4c(ccc(Cl)c4c2=O)OC(C)C3)c1 (stereo not drawn) | 87% (inactive) |

| Compound | survival |
| --- | --- |
| CCn1c2ccccc2c2cc(CN3CCN(Cc4ccccc4Cl)CC3)ccc21 | -1% (active) |
| COC(=O)c1ccccc1NC(=O)c1ccc(COc2ccccc2Cl)o1 | 63% (inactive) |
| COc1ccc(-c2c3c(=O)n(C)c(=O)n(C)c3c3n2-c2ccccc2NC3c2ccc(O)cc2O)cc1 (stereo not drawn) | 0% (active) |
| Cc1ccc(C)c(N(C)C(=O)c2cc3c(s2)-c2ccccc2OC3)c1 | -3% (active) |
| COc1ccccc1CNC(=O)c1ccc2c(c1)CCN2S(=O)(=O)c1ccc(Cl)cc1 | 82% (inactive) |
| COC(=O)c1ccc(Cl)cc1NC(=O)N1CCC(CN2CCCC2)CC1 | 84% (inactive) |
| O=C(Nc1ccccc1C(=O)OCc1cc(=O)n2c3c(sc2n1)CCCC3)c1cccc(Cl)c1 | 69% (inactive) |
| CCCOc1ccccc1C(=O)Nc1ccc(-c2nc3ccc(C)cc3s2)cc1 | 29% (active) |
| Cc1cccc(NS(=O)(=O)c2ccc3nc(-c4ccccc4)[nH]c3c2)c1C | 109% (inactive) |
| CCOCCCn1c(SCC(=O)Nc2ccccc2CC)nc2ccccc2c1=O | 80% (inactive) |
| Cn1c(C(=O)NCc2ccc(F)cc2)cc2cc(S(=O)(=O)N3CCCCC3)ccc21 | 126% (inactive) |
| CCOC(=O)c1cnc2c(C(F)(F)F)cccc2c1Nc1cccc(C(=O)OC)c1 | 14% (active) |
| Cc1cccc(CC(=O)N2CC(=O)Nc3ccc(Br)cc3C2c2ccc(F)cc2)c1 (stereo not drawn) | 43% (active) |
| CSc1nn(Cc2ccc(F)cc2)c(N(C(C)=O)C(C)=O)c1S(=O)(=O)c1ccccc1 | 74% (inactive) |
| Cc1ccc2oc(C(=O)N(Cc3ccc(N(C)C)cc3)CC3CCCO3)c(C)c2c1 (stereo not drawn) | 93% (inactive) |
| C=CCn1c(=O)[nH]c2c1c(=O)n(C)c(=O)n2C | 80% (inactive) |
| COc1ccc(CCC(=O)NCCc2csc(-c3cccc(F)c3)n2)cc1 | 83% (inactive) |
| Cc1ccc(CN(Cc2ccco2)C(=O)c2ccccc2Br)o1 | 47% (inactive) |
| O=C(CN1CCSc2ccccc21)N1CCN(c2ccc(F)cc2)CC1 | 88% (inactive) |
| COc1ccc(S(=O)(=O)N2CCN(Cc3nc4ccc(C)cc4o3)CC2)cc1OC | 84% (inactive) |
| COC(=O)c1ccc(NC(=O)CC2C(=O)N(c3ccc(Cl)cc3)C(=O)N2Cc2cccs2)cc1 (stereo not drawn) | 102% (inactive) |
| Cc1ncc(CO)c2c1Oc1nc(-c3ccc(Cl)cc3)nc(SCC(=O)N3CCCCC3)c1C2 | 48% (active) |
| COc1cccc(CNC(=O)c2ccc3c(Cl)c4c(nc3c2)CCCC4)c1 | 49% (active) |
| Cc1c(-c2nsc(NC(=O)c3cccs3)n2)nnn1-c1ccc(Br)cc1 | 77% (inactive) |
| Cc1ccccc1OCCCCn1nnc2sc3c(c2c1=O)CCC(C)C3 (stereo not drawn) | 65% (inactive) |

| Compound | survival |
| --- | --- |
| Cc1c(C(=O)Nc2ccc(F)c(F)c2)oc2ccc(S(=O)(=O)N3CCCCC3)cc12 | 52% (active) |
| COc1ccc(CNC(=O)c2cc3c(s2)-c2c(C)cccc2OC3)cc1 | 87% (inactive) |
| CCOC(=O)c1cc2c(=O)n3ccccc3nc2n(CC2CCCO2)c1=NC(=O)c1ccc(F)cc1 (stereo not drawn) | 54% (inactive) |
| O=C1C(c2ccc(F)cc2)N(Cc2ccccc2Cl)C(=O)CN1C1CCCCC1 (stereo not drawn) | 81% (inactive) |
| CCc1ccc(NC(=O)COC(=O)CCCC2=NS(=O)(=O)c3ccccc3N2)cc1 | 109% (inactive) |
| COc1ccc(CC(=O)Nc2ccc3nc(Nc4ccc(OC)cc4)cc(C)c3c2)cc1 | 55% (inactive) |
| CCc1ccc(-n2nnc(-c3nsc(NC(=O)c4ccccc4Cl)n3)c2C)cc1 | 15% (active) |
| CCN(CC)C(=O)CSc1nc2c(c(=O)n(C)c(=O)n2C)n1Cc1ccccc1 | 76% (inactive) |
| CCc1ccc(NC(=O)Cn2c(=O)c3cc(Cl)ccc3n3nncc23)cc1 | 80% (inactive) |
| COc1ccc(OC)c(N=c2oc3cc(O)ccc3cc2C(=O)Nc2ccccn2)c1 | 70% (inactive) |
| CCOC(=O)c1cc(C)n(CC2CCC(C(=O)Nc3ccc(C)c(F)c3)CC2)c1C (stereo not drawn) | 64% (inactive) |
| Cc1c(Cl)cccc1-n1ncc(C(=O)Nc2ccc(Br)cc2F)c1C1CCNCC1 | 87% (inactive) |
| COc1ccc(OC)c(NC(=O)CN(c2ccccc2OC)S(=O)(=O)c2ccc(C)cc2)c1 | 54% (inactive) |
| Clc1ccccc1Nc1ncnc2c1nc1n2CCCCC1 | 8% (active) |
| O=C(Nc1ccc(Cl)cc1)c1cc2c(Cl)nc3ccccc3c2s1 | 94% (inactive) |
| COc1ccc(CCNC(=O)CSc2nc(-c3ccc(F)cc3)cc(C(F)(F)F)n2)cc1OC | 77% (inactive) |
| COc1ccccc1Nc1nn2c(=O)c3ccc(C(=O)N4CCCC(C)C4)cc3nc2s1 (stereo not drawn) | 61% (inactive) |
| CC1CCc2c(sc(NC(=O)c3cc4nc(-c5ccc(Cl)cc5)cc(C(F)(F)F)n4n3)c2C#N)C1 (stereo not drawn) | 91% (inactive) |
| O=C(CSc1nc2ccccc2nc1Cc1ccc(Cl)cc1)N1CCc2ccccc21 | 93% (inactive) |
| COC(=O)c1ccc(NC(=O)c2cc3cc(C)ccc3n2C)cc1 | 66% (inactive) |
| O=C(Nc1ccc(C(F)(F)F)cc1)N1CCC(N2CCCCC2)CC1 | 108% (inactive) |
| O=c1sc2ccccc2n1CCc1ccccc1 | 104% (inactive) |
| COC(=O)c1c(C)sc(-c2c(-c3ccc4c(c3)OCCO4)[nH]c3c2c(=O)[nH]c(=O)n3C)c1O | 37% (active) |
| COc1ccc(CNC(=O)CN2C(=O)COc3ccc(S(=O)(=O)N4CCOCC4)cc32)cc1 | 75% (inactive) |
| Cc1ccc(Cn2c(CO)cnc2SCC(=O)NCc2ccccc2Cl)cc1 | 73% (inactive) |

| Compound | survival |
| --- | --- |
| Cc1ccc(NC(=O)Cn2c(=O)n(-c3ccccc3)c(=O)c3ccc(C(=O)NCc4ccc5c(c4)OCO5)cc32)cc1 | 114% (inactive) |
| CN(c1ccc(F)cc1)S(=O)(=O)N1CCCC(C(=O)NCc2cccc(Br)c2)C1 (stereo not drawn) | 72% (inactive) |
| COc1ccc(CNC(=O)c2ccc3c(Cl)c4c(nc3c2)CCCC4)c(OC)c1 | 92% (inactive) |
| CCOC(=O)c1cnc2c(C)cc(C)cc2c1Nc1ccc(OCc2ccccc2)cc1 | 17% (active) |
| CCOc1ccccc1C(=O)Nc1cccc2ccc(C)nc12 | 68% (inactive) |
| Cc1ccc(NC(=O)c2oc3ccccc3c2NC(=O)c2cc3ccccc3o2)cc1 | 94% (inactive) |
| CCc1cccc(C)c1Nc1c(-c2cccc(O)c2)nc2nc(C)cc(C)n12 | 66% (inactive) |
| COc1ccccc1NC(=O)CN1C(=O)c2cccc3cccc1c23 | 62% (inactive) |
| O=C(c1cc(S(=O)(=O)N2CCCC2)c[nH]1)N1CCN(c2cccc(Cl)c2)CC1 | 98% (inactive) |
| CC(=O)Nc1ccc(S(=O)(=O)N(Cc2ccccc2)Cc2ccccc2)cc1 | 54% (active) |
| O=C1CC2CCC(CN1)N2S(=O)(=O)c1ccc(C(=O)O)cc1 (stereo not drawn) | 93% (inactive) |
| COc1cccc(CN2C(=O)c3ccccc3Sc3ccc(C(=O)NCc4ccccc4)cc32)c1 | 80% (inactive) |
| CCS/C(=C(\C#N)C(N)=O)c1ccc(-c2ccccc2)[nH]1 | 59% (inactive) |
| COc1ccc(NC(=O)C2CCCN(c3cnccn3)C2)c(OC)c1 (stereo not drawn) | 107% (inactive) |
| COc1ccc(-c2c(C)nn3c(-c4ccccc4)cc(-c4ccccc4)nc23)cc1OC | 96% (inactive) |
| Cc1cccc(NC(=O)C2CCCN(c3nc4ccccc4s3)C2)c1C (stereo not drawn) | 83% (inactive) |
| Cc1ccc(OCC(=O)Nc2ccc(S(=O)(=O)N3CCOCC3)cc2)c(C)c1 | 94% (inactive) |
| COc1ccc(NC(=O)CC2NCCNC2=O)c(OC)c1 (stereo not drawn) | 77% (inactive) |
| Cc1ccc(S(=O)(=O)C(CNS(=O)(=O)c2cc(F)ccc2F)c2cccs2)cc1 (stereo not drawn) | 64% (inactive) |
| CCC(C(=O)NCc1ccccc1OC)n1nc(C)n2c(cc3occc32)c1=O (stereo not drawn) | 80% (inactive) |
| Nc1nc(N)c(S(=O)(=O)c2ccccc2)c(Nc2ccccc2)n1 | 69% (inactive) |
| COc1ccc(C2C=C(c3cccc(OC)c3)Nc3c(C(=O)Nc4ccccc4)cnn32)cc1 (stereo not drawn) | 52% (inactive) |
| CCN(Cc1nc(-c2cccc(C)c2)no1)S(=O)(=O)c1ccc(C)cc1 | 43% (active) |

Source: PubChem BioAssay AID463173 (ICCB-Longwood Screening Facility, Harvard Medical School, 2010)
